Compound activity deposited in PubChem BioAssay by several laboratories.
CSC inhib: cancer stem cell viability inhibitors, primary screen, luminescence; 300,000 tested, 1.1% active; inhibition, % at 7.5 µM; cancer stem cell-like cells viability; in the data active means inhibition above about 75%; inconclusive means no clear call, values can overlap the other calls; tested in HMLE shEcad cells
aSyn 5UTR inh: MLPCN primary screen, SNCA 5' untranslated region; alpha-synuclein 5'UTR reporter, inhibitor activity; inhibition, % (tested at 7.5 µM); 300,000 tested, 0.82% active; AID 1813, 2009; in the data active means inhibition above about 60%; inconclusive means no clear call, values can overlap the other calls;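 further: H4 neuroglioblastoma cells stably carrying SNCA 5'UTR luciferase fusion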
Beta apoptosis: inhibitors of cytokine-induced beta cell apoptosis, primary screen, luminescence; INS-1E cytokine-induced death, ATP luminescence, 48 h; percent of positive-control rescue, neutral wells zero; protection from apoptosis, % (concentration not given with the values); 300,000 tested, 0.8% active;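 active means Every replicate reaches about 75%, or at least half do and their mean reaches it too, limit read from the data; inconclusive means At least half of replicates reach the limit but their mean does not; inactive means Under half of replicates reach the limit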;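 further: higher means more ATP so stronger rescue from cytokine killing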
Mdm2-MdmX inh: inhibitors of human Mdm2-MdmX association, primary screen, cell-based, luminescence, split luciferase, SaOS-2, uHTS. SaOS-2 split-luciferase Mdm2/MdmX complementation. inhibition, % at 8 µM. 330,000 tested, 3% active. AID 485346, 2010;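 active means inhibition of at least 50% at 8 µM in the primary screen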
Bfl-1 A1 inh: caspase 3/7 activation in MEF A1-2A-BIM cells, primary screen, A1 inhibitor project, cell-based, luminescence, HTS | Caspase-Glo 3/7 luminescence, 3 h; percent of clofoctol response, vehicle zero | caspase activation, % (no concentration beside the values) | 330,000 tested, 0.066% active | AID 2462, 2010;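 active means over half of replicate activation scores above 10%, or exactly half above 10 with the replicate mean above 10; inconclusive means replicate mean below 10 yet half the replicates above 10; inactive means over half of replicates below 10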
Mdm2 MdmX conf: Mdm2-MdmX complex disruptors, retested hits, confirmation, luminescence, single concentration. shares compounds with Mdm2-MdmX inh. Mdm2-MdmX binding, luminescent assay. inhibition, % at 8 µM. 10,000 tested, 55% active. AID 489028, 2010; in the data active means inhibition above about 40%
FLuc counter: full-length luciferase signal inhibition, confirmation, counter-screen for Mdm2/MdmX interaction inhibitor project, cell-based, single concentration, SaOS-2 | AID 504607, 2011 | 6,200 tested, 77% active | inhibition, % at 8 µM | shares compounds with Mdm2-MdmX inh | SaOS-2 full-length luciferase counterscreen, luminescence;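 active means mean inhibition at 8 µM reaching about 37%, which flags the compound as non-specific, limit read from the data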;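 further: p53-null SaOS-2 cells with luciferase driven by a doxycycline-inducible promoter; compound on cells about two nights before reading with doxycycline added after day one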
Large screens that a line does not name were inactive (follow-up assays come after a bar, where shown); ! = not active in a repeat. Rows were chosen to be rich in hits. Some 4.1% of all compounds tested hit in one or more screens of this group.

COc1ccc(S(=O)(=O)Nc2ncccn2)cc1	none
COc1ccc(/C=C2/NC(=O)N(Cc3ccccc3F)C2=O)cc1OC	Mdm2-MdmX inh 85.0 | Mdm2 MdmX conf inactive
CCN1CCN(Cc2ccc(NC(=O)c3cc(NC(=O)C(=O)c4c[nH]c5ccccc45)cc(OC)c3)cc2C(F)(F)F)CC1	aSyn 5UTR inh 117, Beta apoptosis 98, Mdm2-MdmX inh 99 | Mdm2 MdmX conf inactive
CN(C)CCCN(C(=O)c1ccc(S(=O)(=O)N2CCc3ccccc32)cc1)c1nc2ccc(F)cc2s1	none
Cc1ccc(CN2C(=O)C(=O)c3cc(C)ccc32)cc1	Mdm2-MdmX inh 66.6, Bfl-1 A1 inh inconclusive (no result: aSyn 5UTR inh) | Mdm2 MdmX conf inactive
CCN1CCN(Cc2ccc(NC(=O)c3ccc(C)c(NC(=O)C(=O)c4c[nH]c5ccccc45)c3)cc2C(F)(F)F)CC1	CSC inhib 102!, aSyn 5UTR inh 112, Beta apoptosis 110, Mdm2-MdmX inh 100 | Mdm2 MdmX conf 93 | FLuc counter inactive
Cc1coc2c(C)c3oc(=O)c(CCC(=O)N4CCC(C(=O)NCCCC(=O)O)(c5ccccc5)CC4)c(C)c3cc12	none
COC(=O)C1=C(C)N(Cc2ccccc2)C(=NCc2ccc(OC)cc2)N[C@H]1c1ccccc1	Mdm2-MdmX inh 65 (no result: aSyn 5UTR inh) | Mdm2 MdmX conf inactive
COc1ccc(-c2c(C#N)c(N)nc3c2CCC3)cc1	none (no result: CSC inhib)
CN(C)S(=O)(=O)c1ccc(-c2csc(N/N=C/c3ccc(O)cc3)n2)cc1	CSC inhib 130, Mdm2-MdmX inh 100 | Mdm2 MdmX conf 83 | FLuc counter 38
CCCCC(=NCCc1c(C)[nH]c2ccc(OC)cc12)C1=C(O)CC(c2ccccc2)CC1=O (centres undefined)	aSyn 5UTR inh 119.1, Mdm2-MdmX inh 59.6 | Mdm2 MdmX conf 54.0 | FLuc counter 66.1
C#CCn1c(S(=O)(=O)Cc2ccc(C)cc2)nc(-c2ccccc2)c1-c1ccccc1	Mdm2-MdmX inh 95 | Mdm2 MdmX conf 81 | FLuc counter 55
Cc1cccc(COCC(Cc2ccccc2)N2CCN(C(=O)c3cc(Cl)cc(Cl)c3)CCC2=O)c1 (centres undefined)	Mdm2-MdmX inh 50.4 | Mdm2 MdmX conf inactive
COc1cc(/C(C)=N/NC(=O)c2nnn(-c3nonc3N)c2-c2cccs2)ccc1O	Mdm2-MdmX inh 69 | Mdm2 MdmX conf inactive
CC(C)C(C(=O)NC1CCCC1)N(CC1CCCO1)C(=O)CNS(=O)(=O)c1ccccc1 (centres undefined)	none
O=C(/C=C/c1cn(CC(O)CN2CCCCC2)c2ccccc12)c1ccccc1 (centres undefined)	none (no result: CSC inhib, Beta apoptosis, Mdm2-MdmX inh, Bfl-1 A1 inh)
COC(=O)C1=C(C)N(Cc2ccccc2)C(=NCCc2ccccn2)N[C@H]1c1cccc(F)c1	none
Cc1noc(C)c1CSc1nc2ccccc2c(=O)n1-c1ccc(F)cc1F	Mdm2-MdmX inh 66 | Mdm2 MdmX conf 53 | FLuc counter 58
Cn1c2ccsc2c2ncn(Cc3ccccc3F)c(=O)c21	none (no result: aSyn 5UTR inh)
O=C(/C=C/c1ccco1)NC(=S)Nc1cccc(-c2nc3ccccc3o2)c1	Mdm2-MdmX inh 59 | Mdm2 MdmX conf 53 | FLuc counter 92
Cc1cc(C)cc(NC(=O)CCc2nc3sc4c(c3c(=O)[nH]2)CCCC4)c1	CSC inhib 89, Mdm2-MdmX inh 82 (no result: Beta apoptosis) | Mdm2 MdmX conf 94 | FLuc counter 96
COc1ccccc1/C=N/NC(=Nc1ccc(C)cc1)c1nc2ccccc2s1	none
O=C(CSc1nc2ccccc2s1)NNC(=O)Nc1ccc(Cl)c(Cl)c1	none
O=C(NNC(=O)c1ccccc1OCc1ccccc1)c1ccccc1O	aSyn 5UTR inh 64.9, Beta apoptosis 85.9, Mdm2-MdmX inh 64.1 | Mdm2 MdmX conf 69.7 | FLuc counter inactive
CCC(=NCCc1c(C)[nH]c2ccccc12)C1=C(O)CC(c2ccccc2)CC1=O (centres undefined)	Mdm2-MdmX inh 71.4 | Mdm2 MdmX conf 51.9 | FLuc counter 49.6
CC(C)n1cnc2c(Nc3cccc(Cl)c3)nc(NCCCO)nc21	Mdm2-MdmX inh 73 | Mdm2 MdmX conf 74 | FLuc counter 72
Clc1ccc(-n2nnnc2-c2cnc3ccc(Cl)cc3c2-c2ccccc2)cc1	Mdm2-MdmX inh 61 | Mdm2 MdmX conf inactive
Cc1cc(C)cc(NC(=O)COC(=O)Cn2cnc3c2c(=O)n(C)c(=O)n3C)c1	none (no result: CSC inhib, aSyn 5UTR inh, Beta apoptosis, Bfl-1 A1 inh)
O=C1CCCN1c1ccc(S(=O)(=O)Nc2ccc3c(c2)OCCO3)cc1	Mdm2-MdmX inh 68.1 | Mdm2 MdmX conf 68.9 | FLuc counter 61.0
COc1ccc(-c2cc3nc(-c4ccccc4)cc(N4CCC5(CC4)OCCO5)n3n2)cc1	none
O=C(c1ccc(Br)o1)N1CCN(c2ccc3nnc(-c4ccccc4)n3n2)CC1	Mdm2-MdmX inh 58 | Mdm2 MdmX conf inactive
CC(C)C(Sc1nc(-c2ccccc2)cc(-c2ccccc2)c1C#N)C(=O)O (centres undefined)	none
CCOc1ccc(CN2CCC(Cc3ccccc3)CC2)cc1	none
COC(=O)c1ccc(C(=O)NC(=S)Nc2ccc3nc(SC)sc3c2)cc1	Mdm2-MdmX inh 80.7 | Mdm2 MdmX conf inactive
Cc1cc(=O)oc2cc(OCCCC[n+]3ccccc3)ccc12	none
Cc1cc(C)c2nc(NNC(=O)c3ccc(S(=O)(=O)N4CCc5ccccc5C4)cc3)sc2c1	CSC inhib 104, aSyn 5UTR inh 75, Beta apoptosis 87, Mdm2-MdmX inh 82 | Mdm2 MdmX conf 86 | FLuc counter 38
COc1cccc(-c2nn(C)c3sc(C(=O)NCc4ccc5c(c4)OCO5)cc23)c1	none
C=CCN(CC=C)S(=O)(=O)c1ccc2nc(NC(=O)C(C)C)sc2c1	Mdm2-MdmX inh 59 (no result: aSyn 5UTR inh) | Mdm2 MdmX conf 60 | FLuc counter 52
CCN1CCN(CCNC(=O)C2CCCN(Cc3nc(-c4cccc(Cl)c4)oc3C)C2)CC1 (centres undefined)	Mdm2-MdmX inh 62.9 | Mdm2 MdmX conf inactive
C[C@@H]1CN([C@H](C)CO)C(=O)c2cc(NC(=O)Nc3ccc(C(F)(F)F)cc3)ccc2O[C@H]1CN(C)Cc1ccc(Cl)c(Cl)c1	Mdm2-MdmX inh 98.4 (no result: CSC inhib, aSyn 5UTR inh, Beta apoptosis, Bfl-1 A1 inh) | Mdm2 MdmX conf 47.0 | FLuc counter inactive
CCOC(=O)/C=C(\C)Sc1cc(=O)oc2ccccc12	Mdm2-MdmX inh 55 | Mdm2 MdmX conf inactive
Cn1c(N2CCCCC2)nc2c1c(=O)[nH]c(=O)n2C	none
COc1ccc(C=C2C(=O)c3ccccc3C2=O)cc1O	none (no result: Beta apoptosis)
COC(=O)c1ccc(COc2ccccc2/C=C(\C#N)C(=O)Nc2c(C)cccc2C)cc1	CSC inhib 101.6, Beta apoptosis 106.9, Mdm2-MdmX inh 93.4 | Mdm2 MdmX conf 52.9 | FLuc counter 41.8
COc1ccc(NC(=O)CN(C)C(=O)c2cccc(S(=O)(=O)Nc3ccccc3Cl)c2)cc1	none
CCCCCNC(=O)Cn1c(=O)c2c(ncn2CC(C)C)n(Cc2ccccc2)c1=O	none
CC(C)c1cc(-c2cc(-c3ccc(Cl)cc3)on2)nc(NC2CCCC2)n1	none
